Results taken from PubChem BioAssay (Tox21).
Results filed as inconclusive are left out. Activity calls are given as the source filed them. Unless noted, calls follow the shape of the full dose curve.

Columns and labels:
[1] = Nuclear factor erythroid 2-related factor 2/antioxidant responsive element (Nrf2/ARE) small molecule agonists: qHTS cell viability counter screen in human keratinocytes (AID 1919968; active = well fitted curve in the direction sought with a large enough effect in the repeat runs; an effect the other way counts as inactive or inconclusive; also: nearly all actives have a fitted effect of over 55% in size; also: potency is read from the fitted curve at half-maximal effect)
In short: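 Parallel cytotoxicity read: KeratinoSens HaCaT cells, compound treatment 23 h, viability by CellTiter-Fluor fluorescence 1 h post-reagent.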

[2] = Nuclear factor erythroid 2-related factor 2/antioxidant responsive element (Nrf2/ARE) small molecule agonists: luciferase reporter gene qHTS assay in human keratinocytes (AID 1919969); also: nearly all actives have a fitted effect of over 35% in size; also: potency is read from the fitted curve at half-maximal effect
[3] = molecular target: Gonadotropin-releasing hormone receptor (Homo sapiens) (UniProt P30968); experiment: Human gonadotropin-releasing hormone receptor (GnRHR) small molecule agonists, calcium flux assay in GnRHR-HEK293 cells (AID 1920063); also: nearly all actives have a fitted effect of over 35% in size
Sequence of Gonadotropin-releasing hormone receptor (Homo sapiens) (P30968 whole entry, looked up): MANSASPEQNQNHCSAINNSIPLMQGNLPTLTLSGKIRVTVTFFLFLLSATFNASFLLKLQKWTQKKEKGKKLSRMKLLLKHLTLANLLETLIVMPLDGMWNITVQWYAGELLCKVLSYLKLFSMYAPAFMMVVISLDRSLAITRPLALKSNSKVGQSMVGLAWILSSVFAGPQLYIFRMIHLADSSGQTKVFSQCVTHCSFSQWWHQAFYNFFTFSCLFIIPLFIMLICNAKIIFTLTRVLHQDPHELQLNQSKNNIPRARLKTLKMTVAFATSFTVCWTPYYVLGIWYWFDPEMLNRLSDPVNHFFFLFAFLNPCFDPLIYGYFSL
In short: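 Calcium flux, agonist mode, human GnRHR stably integrated in HEK293; dye 1 h at 37 C before compound; Ex/Em=480/540 kinetic read, 3 min; 15 concentrations, triplicate.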

[4] = molecular target: KiSS-1 receptor (Homo sapiens) (UniProt Q969F8); experiment: Human kisspeptin (KISS1R) small molecule agonists, calcium flux assay in KISS1R-HEK293 cells (AID 1920064; active = well fitted curve in the direction sought with a large enough effect in the repeat runs; an effect the other way counts as inactive or inconclusive)
Sequence of KiSS-1 receptor (Homo sapiens) (Q969F8 whole entry, looked up): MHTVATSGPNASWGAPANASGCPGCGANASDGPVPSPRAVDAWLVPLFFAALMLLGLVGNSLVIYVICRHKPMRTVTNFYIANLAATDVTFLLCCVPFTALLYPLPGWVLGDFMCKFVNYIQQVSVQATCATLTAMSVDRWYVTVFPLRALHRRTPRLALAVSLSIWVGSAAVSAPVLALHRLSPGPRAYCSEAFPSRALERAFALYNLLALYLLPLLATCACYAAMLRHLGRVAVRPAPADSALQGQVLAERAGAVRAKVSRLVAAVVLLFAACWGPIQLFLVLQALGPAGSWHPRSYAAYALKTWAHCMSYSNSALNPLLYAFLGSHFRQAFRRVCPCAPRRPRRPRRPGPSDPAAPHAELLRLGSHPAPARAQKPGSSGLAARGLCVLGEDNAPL
In short: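 Triplicate 15-concentration series were applied to dye-loaded human KISS1R HEK293 cells, and agonist-evoked calcium fluorescence was captured for 3 min.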

[5] = G protein-coupled receptor (GPCR) small molecule agonists, calcium flux assay: HEK293 wild type cell line counter screen (AID 1920065)
In short: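 Non-specific calcium responders were flagged by adding DMSO-dissolved compounds to dye-loaded cells and reading 480/540 nm fluorescence each second for 3 min; ATP served as positive control.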

[6] = p53 small molecule agonists, cell-based qHTS assay with human liver microsomes (AID 1963577);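 also: p53 response element beta-lactamase reporter cells with liver microsomes plus NADPH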
In short: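 Reporter activation was measured by LiveBLAzer fluorescence intensity in p53RE-bla cells, which had been exposed to compounds for 16 h at 37 C alongside 0.5 mg/mL human liver microsomes and 0.5 mg/mL NADPH (final concentrations).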

[7] = p53 small molecule agonists, cell-based qHTS assay with rat liver microsomes (AID 1963578)
In short: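 Compound in DMSO added to p53RE-bla cells 5 h post-plating; rat microsomes/NADPH 0.5 mg/mL final; 16 h, 37 C; LiveBLAzer 2 h RT.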

[8] = p53 small molecule agonists, cell-based qHTS assay with human liver microsomes: qHTS cell viability counter screen (AID 1963579); also: nearly all actives have a fitted effect of over 45% in size
In short: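 HLM-supplemented (0.5 mg/mL final) and NADPH-supplemented (0.5 mg/mL final) p53RE-bla cultures, 4,000 cells per well, were dosed with compounds in DMSO for 16 h at 37 C; luminescent ATP detection (CellTiter-Glo, 30 min, room temperature) quantified surviving cells.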

[9] = p53 small molecule agonists, cell-based qHTS assay with rat liver microsomes: qHTS cell viability counter screen (AID 1963580); also: nearly all actives have a fitted effect of over 45% in size
In short: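 Cytotoxicity counter screen: intracellular ATP read by CellTiter-Glo luminescence in the p53 reporter wells. HCT-116 p53RE-bla cells were treated for 16 h at 37 C alongside rat liver microsomes and NADPH, each 0.5 mg/mL final.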

[10] = p53 small molecule agonists, cell-based qHTS assay: qHTS cell viability counter screen (AID 1963581); also: nearly all actives have a fitted effect of over 45% in size
In short: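 Multiplexed with the reporter read, a CellTiter-Glo step (30 min, room temperature) gauges ATP-based viability of HCT-116 p53RE-bla cells after 16 h compound incubation at 37 C.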

[11] = molecular target: 5-hydroxytryptamine receptor 2A (Homo sapiens) (UniProt P28223); experiment: 5-hydroxytryptamine receptor 2A (HTR2A) small molecule antagonists, cell-based qHTS assay (AID 1963586); also: nearly all actives have a fitted effect of over 45% in size
Sequence of 5-hydroxytryptamine receptor 2A (Homo sapiens) (P28223 whole entry, looked up): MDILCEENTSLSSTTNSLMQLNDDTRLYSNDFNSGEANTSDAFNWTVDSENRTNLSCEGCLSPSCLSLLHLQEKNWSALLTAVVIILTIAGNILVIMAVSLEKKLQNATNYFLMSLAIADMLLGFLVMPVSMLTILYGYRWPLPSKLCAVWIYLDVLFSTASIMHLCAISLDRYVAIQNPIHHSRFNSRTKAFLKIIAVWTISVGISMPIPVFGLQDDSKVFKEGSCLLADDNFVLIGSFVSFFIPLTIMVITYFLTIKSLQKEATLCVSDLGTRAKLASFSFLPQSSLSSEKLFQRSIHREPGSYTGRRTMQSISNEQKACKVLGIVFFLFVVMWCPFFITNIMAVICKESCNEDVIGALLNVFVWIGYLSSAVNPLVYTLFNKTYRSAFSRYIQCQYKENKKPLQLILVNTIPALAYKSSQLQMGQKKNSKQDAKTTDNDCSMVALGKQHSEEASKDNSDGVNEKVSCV
In short: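 CHO cells stably expressing human HTR2A were plated for 18 h at 37 C, then loaded with calcium dye for 1 h. Compounds were preincubated 5 min at room temperature before DOI (4 nM solution) was added. Kinetic fluorescence was read for 3 min.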

[12] = molecular target: 5-hydroxytryptamine receptor 2A (Homo sapiens) (UniProt P28223); experiment: 5-hydroxytryptamine receptor 2A (HTR2A) small molecule agonists, cell-based qHTS assay (AID 1963587); also: nearly all actives have a fitted effect of over 30% in size
In short: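 Kinetic calcium-flux fluorescence (2 min, 1 sec intervals) after compound addition in agonist mode. HTR2A-CHO cells were cultured 18 h, then dye-loaded 1 h at 37 C.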

[13] = molecular target: Muscarinic acetylcholine receptor M1 (Homo sapiens) (UniProt P11229); experiment: Cholinergic receptor muscarinic 1 (CHRM1) small molecule antagonists, cell-based qHTS assay (AID 1963588); also: nearly all actives have a fitted effect of over 40% in size
Sequence of Muscarinic acetylcholine receptor M1 (Homo sapiens) (P11229 whole entry, looked up): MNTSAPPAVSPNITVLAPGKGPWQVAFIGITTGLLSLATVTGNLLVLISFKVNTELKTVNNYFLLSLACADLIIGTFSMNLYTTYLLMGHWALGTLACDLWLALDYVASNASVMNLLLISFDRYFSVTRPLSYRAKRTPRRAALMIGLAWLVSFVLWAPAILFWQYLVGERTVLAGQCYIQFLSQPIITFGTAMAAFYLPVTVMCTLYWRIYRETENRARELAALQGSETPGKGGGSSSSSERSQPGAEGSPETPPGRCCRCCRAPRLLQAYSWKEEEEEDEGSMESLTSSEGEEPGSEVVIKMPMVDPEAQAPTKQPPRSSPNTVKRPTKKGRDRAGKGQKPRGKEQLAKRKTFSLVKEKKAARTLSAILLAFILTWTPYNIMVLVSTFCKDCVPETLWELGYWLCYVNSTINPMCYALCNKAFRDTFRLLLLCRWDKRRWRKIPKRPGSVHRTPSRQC
In short: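 Compounds were tested at 15 concentrations in three independent runs. Dye-loaded CHRM1-CHO cells were exposed 5 min at room temperature before stimulation by acetylcholine added at 50nM. Intracellular calcium was read kinetically on FDSS for 3 min.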

[14] = molecular target: Muscarinic acetylcholine receptor M1 (Homo sapiens) (UniProt P11229); experiment: Cholinergic receptor muscarinic 1 (CHRM1) small molecule agonists, cell-based qHTS assay (AID 1963589); also: nearly all actives have a fitted effect of over 35% in size
In short: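 qHTS, 15-point titration, 3 independent runs: compounds pin-transferred onto dye-loaded CHRM1-CHO cells (human M1), calcium fluorescence followed every second to detect agonism.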

[15] = cAMP Responsive Elements (CRE) small molecule antagonists, cell-based qHTS assay (AID 1963591; active = well fitted inhibition curve with a large enough effect in the signal ratio in the repeat runs, not every such curve was filed as active; the % refers to the signal ratio)
In short: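 Fluorescence intensity from cleaved LiveBLAzer B/G substrate (2 h, room temperature) quantified CRE-bla activity in HEK 293T cells exposed 3 h to compound with 0.25 uM final NKH477.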

[16] = molecular target: Beta-2 adrenergic receptor (Homo sapiens) (UniProt P07550); experiment: Adrenergic beta2 receptor (ADRB2) small molecule antagonists, cell-based qHTS assay (AID 1963592); also: series mostly up to about 92 µM; nearly all actives have a fitted effect of over 50% in size
Sequence of Beta-2 adrenergic receptor (Homo sapiens) (P07550 whole entry, looked up): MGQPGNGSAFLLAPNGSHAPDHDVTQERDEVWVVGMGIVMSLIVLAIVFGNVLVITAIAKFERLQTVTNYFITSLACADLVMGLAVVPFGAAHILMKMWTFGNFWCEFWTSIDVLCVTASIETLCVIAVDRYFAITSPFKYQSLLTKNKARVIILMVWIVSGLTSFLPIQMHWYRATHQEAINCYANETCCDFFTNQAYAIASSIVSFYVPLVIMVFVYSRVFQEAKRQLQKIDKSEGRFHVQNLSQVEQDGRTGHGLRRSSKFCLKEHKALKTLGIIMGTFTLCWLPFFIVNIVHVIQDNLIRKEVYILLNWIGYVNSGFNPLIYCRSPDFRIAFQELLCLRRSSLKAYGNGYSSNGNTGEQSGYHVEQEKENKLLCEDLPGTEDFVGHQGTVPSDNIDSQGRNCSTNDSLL
In short: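 Assay format: CHO-ADRB2 cells, 18-20hr seeding at 37C/5% CO2, then compound plus 1nM isoproterenol agonist mix for 0.5hr RT. Homogeneous time-resolved fluorescence cAMP detection after 1hr, expressed as 665/615 nm ratio.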

[17] = molecular target: D(2) dopamine receptor (Homo sapiens) (UniProt P14416); experiment: Dopamine D2 receptor (DRD2) small molecule agonists, cell-based qHTS assay (AID 1963594); also: nearly all actives have a fitted effect of over 35% in size
Sequence of D(2) dopamine receptor (Homo sapiens) (P14416 whole entry, looked up): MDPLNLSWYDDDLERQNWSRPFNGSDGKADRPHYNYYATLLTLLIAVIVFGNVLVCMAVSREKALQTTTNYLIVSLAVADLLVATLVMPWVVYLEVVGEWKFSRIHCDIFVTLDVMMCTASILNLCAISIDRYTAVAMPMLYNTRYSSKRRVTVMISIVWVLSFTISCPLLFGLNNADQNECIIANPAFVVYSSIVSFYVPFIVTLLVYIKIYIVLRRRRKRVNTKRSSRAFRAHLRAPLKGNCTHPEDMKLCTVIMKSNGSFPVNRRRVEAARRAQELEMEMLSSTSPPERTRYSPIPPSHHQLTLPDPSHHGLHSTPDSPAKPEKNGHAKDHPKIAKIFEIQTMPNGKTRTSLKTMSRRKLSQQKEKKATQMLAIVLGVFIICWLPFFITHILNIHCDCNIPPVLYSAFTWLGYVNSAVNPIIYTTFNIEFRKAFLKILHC
In short: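 cAMP accumulation in DRD2-HEK293 cells measured by HTRF after 1 h detection; compounds added 10 min before NKH477 (200nM […]) forskolin-analogue stimulation, 30 min at room temperature, with Ro20-1724 present at 0.1 mM final.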

[18] = molecular target: D(2) dopamine receptor (Homo sapiens) (UniProt P14416); experiment: Dopamine D2 receptor (DRD2) small molecule antagonists, cell-based qHTS assay (AID 1963595; active = well fitted inhibition curve with a large enough effect in the signal ratio in the repeat runs, with a control signal flat; the % refers to the signal ratio)
In short: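 Antagonism was scored as restored cAMP in HEK293-DRD2 cells. These cells were stimulated with 200 nM NKH477 and 12 nM quinpirole for 30 min at room temperature, in the presence of 0.1 mM Ro20-1724.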

[19] = p53 small molecule agonists, cell-based qHTS assay (AID 1963582; active = well fitted activation curve with a large enough effect in the signal ratio in the repeat runs, not every such curve was filed as active; the % refers to the signal ratio)
In short: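 Beta-lactamase reporter cells (p53RE-bla) treated with compounds for 16 h at 37 C; FRET substrate, 2 h, room temperature; fluorescence intensity.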

[20] = cAMP Responsive Elements (CRE) small molecule agonists, cell-based qHTS assay (AID 1963590)
In short: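 Quantitative HTS for CRE agonists: HEK 293T CRE-bla cells, overnight plating, 3 h compound incubation at 37 C/5% CO2, then 2 h room-temperature LiveBLAzer B/G FRET substrate loading.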
% is scaled to controls: 0 for no effect and ±100 for the full control effect.

Cc1ccc2nc3sc(=O)sc3nc2c1
active: Potency [1] 3660 nM | Potency [2] 1640 nM
inactive: activity change [3] -0.0057% [at 11.8 µM, stronger effect = higher value] | activation [4] -1.66% [at 15.8 µM] | activation [5] -0.174% [at 11.8 µM] | activation [6] 12.4% [at 13.5 µM] | activation [7] 0.351% [at 13.6 µM] | activity change, negative = cytotoxicity [8] 4.93% [at 13.5 µM] | activity change, negative = cytotoxicity [9] -3.16% [at 13.5 µM] | activity change, negative = cytotoxicity [10] -2.54% [at 13.5 µM] | activity, negative = inhibition [11] 8.83% [at 12.7 µM] | activation [12] -3.01% [at 15.9 µM] | activity, negative = inhibition [13] 5.56% [at 12.6 µM] | activation [14] -0.991% [at 15.8 µM] | activity change, negative = inhibition [15] 1.33% [at 18.9 µM] | activity change, negative = inhibition [16] -4.14% [at 19 µM] | activation [17] 1.16% [at 19 µM] | activity change, negative = inhibition [18] 0.198% [at 18.9 µM]

COC1CC(=C(c2cccs2)c2cccs2)C[N+](C)(C)C1 (centres undefined)
inactive: Potency [1] | Potency [2] | Potency [3] | Potency [4] | Potency [5] | Potency [6] | Potency [7] | Potency [8] | Potency [9] | Potency [10] | Potency [11] | Potency [12] | Potency [14] | Potency [15] | Potency [16]

COC1=CC(=O)O[C@@H](CCc2ccccc2)C1
inactive: Potency [1] | Potency [2] | Potency [3] | Potency [4] | Potency [5] | Potency [6] | Potency [7] | Potency [8] | Potency [9] | Potency [10] | Potency [11] | Potency [12] | Potency [13] | Potency [14] | Potency [15] | Potency [16] | Potency [17] | Potency [18]

CC(O)(CS(=O)(=O)c1ccc(F)cc1)C(=O)Nc1ccc(C#N)c(C(F)(F)F)c1 (centres undefined)
inactive: Potency [1] | Potency [2] | Potency [3] | Potency [4] | Potency [5] | Potency [6] | Potency [7] | Potency [8] | Potency [9] | Potency [10] | Potency [19] | Potency [15] | Potency [16] | Potency [17]

C[As+](C)(C)CC(=O)[O-]
inactive: Potency [1] | Potency [2] | Potency [3] | Potency [4] | Potency [5] | Potency [6] | Potency [7] | Potency [8] | Potency [9] | Potency [10] | Potency [11] | Potency [12] | Potency [13] | Potency [14] | Potency [20] | Potency [15] | Potency [16] | Potency [17] | Potency [18]

Cc1nc2ccccc2c(=O)n1-c1ccccc1Cl
inactive: Potency [1] | Potency [2] | Potency [3] | Potency [4] | Potency [5] | Potency [6] | Potency [7] | Potency [8] | Potency [9] | Potency [10] | Potency [11] | Potency [12] | Potency [13] | Potency [14] | Potency [20] | Potency [15] | Potency [16] | Potency [17] | Potency [18]

Cc1c([N+](=O)[O-])c(C)c([N+](=O)[O-])c(C(C)(C)C)c1[N+](=O)[O-]
inactive: Potency [1] | Potency [2] | Potency [3] | Potency [4] | Potency [5] | Potency [6] | Potency [7] | Potency [8] | Potency [9] | Potency [10] | Potency [11] | Potency [12] | Potency [13] | Potency [14] | Potency [16] | Potency [17]
